The record followed here is PubChem BioAssay (NCATS).

The structures appear in SMILES notation. Inconclusive results are not listed. Calls of active or inactive are those of the source. Unless noted, calls follow the shape of the dose curve; as a rule, active = well fitted curve in the direction sought with a large enough effect; inconclusive = small, poorly fitted or top-dose-only effect, or another doubt; inactive = no such curve, though single readings can be large; an effect the other way counts as inactive or inconclusive.

The nature of test [1]: High Content Imaging Cell-Based qHTS for Inhibitors of the mTORC1 Signaling Pathway in MEF (Tsc2-/-, p53-/-) Cells (AID 2666).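 Also: percent of cells scored positive for phospho-rpS6 Ser235/236 immunostaining by imaging.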 Also: potency is read from the fitted curve at half-maximal effect. The procedure, abridged:
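Phospho-rpS6 (Ser235/236) immunofluorescence, normalized and scored as % positive cells using rapamycin and DMSO controls, was read in empty-vector Tsc2-/-, p53-/- MEFs after 24 h compound exposure at 37 C; propidium iodide counted cells.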

Test [2] can be described thus: High Content Imaging Cell-Based qHTS for Inhibitors of the mTORC1 Signaling Pathway in MEF Cells (AID 2667).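 Also: Tsc2-/- p53-/- MEFs stably re-expressing wild-type Tsc2 exposed 24 h; series mostly up to about 38 µM.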 An outline of the steps: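 WT MEFs (Tsc2-/-, p53-/- re-expressing Tsc2), in DMEM + 10% FBS, were treated with compound for 24 h at 37 C. Cells were then fixed and stained for phospho-rpS6 Ser235/236 with propidium iodide as cell count. Values are % positive cells, with thresholds set against rapamycin-treated cells.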
Background: Quantitative high-throughput screening tests each substance at several concentrations.

Test [3] in a line: Cytometry Cell-Based qHTS for Inhibitors of the mTORC1 Signaling Pathway in MEF cells (AID 2668). Also: potency is read from the fitted curve at half-maximal effect. The procedure, abridged: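 MEFs (Tsc2-/-, p53-/- stably expressing WT Tsc2) treated 24 h at 37 degree Celsius, fixed, stained with Alexa-488 anti-phospho-rpS6 Ser235/236 and propidium iodide; Acumen laser scanning. Reported as % positive cells, phospho-S6 normalized to PI.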
Test [4] concerns the target Ubiquitin carboxyl-terminal hydrolase 2 (Homo sapiens) (UniProt O75604). The test can be described thus: qHTS Validation Assay for Inhibitors of Ubiquitin-specific Protease USP2a Using CHOP2 as the Reporter (AID 463106). An outline of the steps: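 USP2 core (10 nM final) was preincubated with compound 30 min at RT in pH 8.0 Tris/CaCl2/beta-ME/CHAPS buffer. Ub-CHOP2 and reporter substrate (25 nM final each) were then added, with fluorescence (Ex 485/Em 531) read after 60 min. Data were normalized to NEM full inhibition and fitted to concentration-response curves.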

Test [5] has as its target DNA polymerase III PolC-type (Bacillus subtilis (strain 168)) (UniProt P13267). The test can be described thus: qHTS Validation Assay for the Inhibitors of DNA Replication in Gram-Positive Bacteria (AID 485295).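 Also: PicoGreen fluorescence of double-stranded DNA made on primed circular M13 template; series mostly up to about 57 µM.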 An outline of the steps: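 Reconstituted B. subtilis Pol III holoenzyme (PolC, beta clamp, SSB, primase) preincubated with compound, then M13Gori single-stranded circular template with dNTPs/NTPs added; room temperature reaction. Stopped with EDTA/PicoGreen; dsDNA fluorescence read, EDTA as full-inhibition control.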

Test [6] addresses Tumor susceptibility gene 101 protein (Homo sapiens) (UniProt Q99816). The test can be described thus: qHTS Validation Assay for Iinhibitors of HIV-1 Budding by Blocking the Interaction of PTAP/TSG101 (AID 485342; calls by dose curve). An outline of the steps:
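Tsg101 binding domain (10 uM) with FITC-labeled PTAP peptide (50 nM) in HEPES pH 7.5 buffer, 20 min at r.t. with compounds. Binding measured by fluorescence polarization.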

The target in test [7] is Ferritin light chain (Equus caballus) (UniProt P02791). The test can be described thus: qHTS Validation Assay for Identification of Novel General Anesthetics (AID 2323). Also: series mostly up to about 77 µM. The procedure, abridged:
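Horse-spleen apoferritin (10 uM) in PBS with 50% saturated 1-aminoanthracene; compounds pin-transferred, 10 min at room temperature. Fluorescence read at 380/535 nm, normalized to free 1-AMA and 1-AMA/apoferritin values; four-parameter Hill fit.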

The target in test [8] is ATP-dependent DNA helicase Q1 (Homo sapiens) (UniProt P46063). The test can be described thus: qHTS Validation Assay for Inhibitors of RecQ-Like Dna Helicase 1 (RECQ1) (AID 2353). The procedure, abridged:
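50 nM RECQ1T1 preincubated 15 min with compound in Tris pH 8.0 buffer with MgCl2, DTT, Tween-20 and 2.5 ug/ml poly(dI-dC); started with 200 nM TAMRA/BHQ-2 forked duplex and 2 mM ATP. Unwinding read as fluorescence (525/598 nm), two reads 2 h apart.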

The nature of test [9]: Validation screen for small molecules that induce DNA re-replication in MCF 10A normal breast cells (AID 463097). Also: nearly all actives have a fitted effect of over 60% in size. Also: potency is read from the fitted curve at half-maximal effect. An outline of the steps: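 MCF 10A cells exposed to compound 48 hr at 37 C, 5% CO2, then Hoechst-stained 40 min. Laser-scanning imaging of nuclear DNA content (405 nm ex, 500-530 nm em); re-replication scored as rise in nuclei with elevated fluorescence intensity.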

Test [10] concerns the target RecQ-like DNA helicase BLM (Homo sapiens) (UniProt P54132). In words: qHTS Validation Assay for Inhibitors of Bloom's syndrome helicase (BLM) (AID 2364). An outline of the steps: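 50 nM BLM preincubated 15 min at room temperature with compound in pH 8.0 Tris buffer containing 2.5 ug/ml poly(dI-dC); started with 200 nM TAMRA/BHQ-2 forked duplex and 2 mM ATP (final). Unwinding read as TAMRA fluorescence increase, two reads 2 h apart.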

Chain of Ubiquitin carboxyl-terminal hydrolase 2 (Homo sapiens) (O75604 whole entry, looked up): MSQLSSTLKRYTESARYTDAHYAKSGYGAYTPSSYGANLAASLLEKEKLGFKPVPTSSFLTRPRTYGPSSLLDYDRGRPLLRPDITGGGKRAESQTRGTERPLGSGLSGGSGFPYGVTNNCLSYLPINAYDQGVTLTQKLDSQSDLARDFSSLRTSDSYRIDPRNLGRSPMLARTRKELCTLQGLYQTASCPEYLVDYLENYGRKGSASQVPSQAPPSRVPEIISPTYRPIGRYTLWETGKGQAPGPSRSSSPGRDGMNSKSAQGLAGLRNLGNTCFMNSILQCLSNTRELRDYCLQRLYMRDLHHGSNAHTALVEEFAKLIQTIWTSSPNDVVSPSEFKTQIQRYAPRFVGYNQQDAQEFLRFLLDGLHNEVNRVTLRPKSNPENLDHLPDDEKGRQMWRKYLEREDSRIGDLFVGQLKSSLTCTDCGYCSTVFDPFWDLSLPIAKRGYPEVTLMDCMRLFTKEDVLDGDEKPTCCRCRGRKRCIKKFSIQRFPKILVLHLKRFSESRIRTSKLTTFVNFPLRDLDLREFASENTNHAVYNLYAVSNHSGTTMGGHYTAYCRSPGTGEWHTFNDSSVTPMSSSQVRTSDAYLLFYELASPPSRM
Chain of DNA polymerase III PolC-type (Bacillus subtilis (strain 168)) (P13267 whole entry, looked up): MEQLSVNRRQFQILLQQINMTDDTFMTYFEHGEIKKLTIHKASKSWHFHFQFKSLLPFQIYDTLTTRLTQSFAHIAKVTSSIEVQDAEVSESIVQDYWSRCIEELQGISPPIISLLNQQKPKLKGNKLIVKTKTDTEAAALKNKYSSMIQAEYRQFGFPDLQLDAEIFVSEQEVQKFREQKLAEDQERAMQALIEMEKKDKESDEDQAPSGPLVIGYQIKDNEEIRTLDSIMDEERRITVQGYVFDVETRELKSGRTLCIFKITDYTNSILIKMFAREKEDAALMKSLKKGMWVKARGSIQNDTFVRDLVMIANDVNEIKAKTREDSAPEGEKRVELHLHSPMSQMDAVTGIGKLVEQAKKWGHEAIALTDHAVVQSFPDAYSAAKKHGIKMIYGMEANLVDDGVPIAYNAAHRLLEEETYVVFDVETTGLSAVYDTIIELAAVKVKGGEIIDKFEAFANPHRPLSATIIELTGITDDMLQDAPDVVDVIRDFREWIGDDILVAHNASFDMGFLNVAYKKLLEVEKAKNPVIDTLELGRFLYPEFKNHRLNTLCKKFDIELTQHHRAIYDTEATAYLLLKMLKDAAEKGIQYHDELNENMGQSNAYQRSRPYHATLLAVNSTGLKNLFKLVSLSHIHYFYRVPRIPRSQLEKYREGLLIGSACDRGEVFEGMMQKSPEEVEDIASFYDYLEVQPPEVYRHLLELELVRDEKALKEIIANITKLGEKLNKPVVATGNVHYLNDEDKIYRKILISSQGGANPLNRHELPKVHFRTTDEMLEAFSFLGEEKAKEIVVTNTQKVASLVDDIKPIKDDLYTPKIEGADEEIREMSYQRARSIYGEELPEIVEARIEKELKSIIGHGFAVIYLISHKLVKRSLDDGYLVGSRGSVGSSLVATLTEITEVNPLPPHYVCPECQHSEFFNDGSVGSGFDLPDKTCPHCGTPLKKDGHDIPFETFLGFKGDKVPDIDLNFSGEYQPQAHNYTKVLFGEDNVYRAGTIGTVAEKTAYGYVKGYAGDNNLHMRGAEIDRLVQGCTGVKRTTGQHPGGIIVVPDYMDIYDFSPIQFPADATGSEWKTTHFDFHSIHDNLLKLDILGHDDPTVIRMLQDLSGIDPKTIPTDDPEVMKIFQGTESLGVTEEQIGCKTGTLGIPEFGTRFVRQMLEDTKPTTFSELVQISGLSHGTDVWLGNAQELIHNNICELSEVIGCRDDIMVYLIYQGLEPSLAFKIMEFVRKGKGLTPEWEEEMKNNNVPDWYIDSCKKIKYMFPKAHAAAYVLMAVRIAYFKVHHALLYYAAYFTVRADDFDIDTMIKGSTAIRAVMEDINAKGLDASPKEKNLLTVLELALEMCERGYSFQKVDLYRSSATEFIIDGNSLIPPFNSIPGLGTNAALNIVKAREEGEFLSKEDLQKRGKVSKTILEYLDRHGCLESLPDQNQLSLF
Chain of ATP-dependent DNA helicase Q1 (Homo sapiens) (P46063 whole entry, looked up): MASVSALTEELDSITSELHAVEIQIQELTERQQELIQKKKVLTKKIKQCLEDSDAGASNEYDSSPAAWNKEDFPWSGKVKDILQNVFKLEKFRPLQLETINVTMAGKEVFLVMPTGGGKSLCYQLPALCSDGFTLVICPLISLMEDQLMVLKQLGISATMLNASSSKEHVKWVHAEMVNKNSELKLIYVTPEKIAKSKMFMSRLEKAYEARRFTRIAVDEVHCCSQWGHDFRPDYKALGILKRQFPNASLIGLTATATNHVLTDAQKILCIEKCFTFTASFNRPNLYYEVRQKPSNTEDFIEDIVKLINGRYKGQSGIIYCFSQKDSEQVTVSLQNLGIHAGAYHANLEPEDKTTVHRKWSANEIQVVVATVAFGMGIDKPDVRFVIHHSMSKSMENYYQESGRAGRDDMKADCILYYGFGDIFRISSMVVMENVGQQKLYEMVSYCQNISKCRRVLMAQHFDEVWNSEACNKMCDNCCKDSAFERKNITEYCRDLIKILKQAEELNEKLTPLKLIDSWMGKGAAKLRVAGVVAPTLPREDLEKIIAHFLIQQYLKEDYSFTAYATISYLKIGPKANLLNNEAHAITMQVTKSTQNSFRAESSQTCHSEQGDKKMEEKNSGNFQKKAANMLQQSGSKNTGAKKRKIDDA
Chain of Tumor susceptibility gene 101 protein (Homo sapiens) (Q99816 whole entry, looked up, the tested form may be a part): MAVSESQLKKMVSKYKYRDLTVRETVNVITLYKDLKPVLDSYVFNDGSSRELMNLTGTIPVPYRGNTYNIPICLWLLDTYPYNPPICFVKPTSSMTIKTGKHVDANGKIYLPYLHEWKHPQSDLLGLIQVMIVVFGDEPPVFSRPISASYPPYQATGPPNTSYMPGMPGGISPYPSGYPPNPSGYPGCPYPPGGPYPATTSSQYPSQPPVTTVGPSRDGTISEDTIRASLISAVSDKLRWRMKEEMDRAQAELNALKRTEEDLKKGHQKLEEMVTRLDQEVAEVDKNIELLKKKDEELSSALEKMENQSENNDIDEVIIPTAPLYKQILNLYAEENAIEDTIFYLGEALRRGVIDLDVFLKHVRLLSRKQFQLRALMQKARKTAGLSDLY
Chain of RecQ-like DNA helicase BLM (Homo sapiens) (P54132 whole entry, looked up): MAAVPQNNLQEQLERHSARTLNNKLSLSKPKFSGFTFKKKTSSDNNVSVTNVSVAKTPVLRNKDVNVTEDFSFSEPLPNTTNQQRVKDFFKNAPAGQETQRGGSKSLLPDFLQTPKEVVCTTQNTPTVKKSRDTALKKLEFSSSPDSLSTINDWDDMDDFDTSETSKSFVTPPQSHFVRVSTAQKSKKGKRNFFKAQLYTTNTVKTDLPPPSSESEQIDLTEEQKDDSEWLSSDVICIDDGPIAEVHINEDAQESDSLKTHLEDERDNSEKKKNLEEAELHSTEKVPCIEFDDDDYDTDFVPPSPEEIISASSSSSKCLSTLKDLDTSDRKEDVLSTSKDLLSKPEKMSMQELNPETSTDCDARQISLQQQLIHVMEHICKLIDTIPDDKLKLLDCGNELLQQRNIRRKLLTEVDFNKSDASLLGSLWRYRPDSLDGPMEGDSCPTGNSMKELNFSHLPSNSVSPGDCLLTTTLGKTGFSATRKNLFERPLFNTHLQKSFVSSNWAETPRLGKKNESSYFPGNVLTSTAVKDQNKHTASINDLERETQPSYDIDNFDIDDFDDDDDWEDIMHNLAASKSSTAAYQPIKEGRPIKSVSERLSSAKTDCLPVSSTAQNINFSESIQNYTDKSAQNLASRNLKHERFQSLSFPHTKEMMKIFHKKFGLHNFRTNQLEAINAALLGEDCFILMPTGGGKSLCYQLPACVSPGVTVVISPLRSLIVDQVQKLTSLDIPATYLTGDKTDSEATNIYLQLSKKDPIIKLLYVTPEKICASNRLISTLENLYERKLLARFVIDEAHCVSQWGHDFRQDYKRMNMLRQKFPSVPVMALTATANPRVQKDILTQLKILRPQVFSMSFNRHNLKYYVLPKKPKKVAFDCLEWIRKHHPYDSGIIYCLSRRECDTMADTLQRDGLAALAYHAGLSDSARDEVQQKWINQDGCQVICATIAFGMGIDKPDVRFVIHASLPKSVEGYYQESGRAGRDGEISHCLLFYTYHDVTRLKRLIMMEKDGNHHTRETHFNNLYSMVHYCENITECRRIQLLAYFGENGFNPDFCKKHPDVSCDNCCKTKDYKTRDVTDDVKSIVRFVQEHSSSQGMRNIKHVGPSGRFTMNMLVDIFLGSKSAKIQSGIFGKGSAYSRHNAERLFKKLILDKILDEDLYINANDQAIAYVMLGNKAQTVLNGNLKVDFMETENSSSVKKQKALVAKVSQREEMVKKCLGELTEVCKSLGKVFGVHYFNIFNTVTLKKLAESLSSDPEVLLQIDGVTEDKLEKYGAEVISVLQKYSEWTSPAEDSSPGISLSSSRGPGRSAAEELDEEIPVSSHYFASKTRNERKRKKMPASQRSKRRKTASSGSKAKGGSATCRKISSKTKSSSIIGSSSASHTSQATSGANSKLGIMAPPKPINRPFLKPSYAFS
Chain of Ferritin light chain (Equus caballus) (P02791 2-175 limits assumed): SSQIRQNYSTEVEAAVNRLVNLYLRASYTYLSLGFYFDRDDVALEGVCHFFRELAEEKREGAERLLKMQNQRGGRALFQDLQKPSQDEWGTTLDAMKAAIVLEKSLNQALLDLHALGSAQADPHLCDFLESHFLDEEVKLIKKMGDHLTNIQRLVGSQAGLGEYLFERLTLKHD

In the case of `CCn1cc(C(=O)O)c(=O)c2ccc(C)nc21`, the Potency entry in test [1] and in [3] was “inactive” each time. Also, the outcome in test [2], in test [4], in [5] and in test [6] was inactive.

For `CCN(CC)CCNC(=O)c1ccc(N)cc1`, the molecule was called inactive in test [7], in test [8], in test [2], in test [5] and in [6]. Also, the Potency entry in test [1], in [3] and in test [9] was “inactive” in each case.

As to `CC1=C(/C=C/C(C)=C/C=C/C(C)=C/C(=O)Nc2ccc(O)cc2)C(C)(C)CCC1`, the molecule was classed as inactive in test [8], in [4], in [5] and in test [6]. Besides, the Potency in test [3] was 18.5 µM (active).

Turning to `CC(=O)N[C@@H](CS)C(=O)O`, the outcome in test [7], in test [2], in test [4], in test [5] and in test [6] was inactive. Further, the Potency entry in test [1], in test [3] and in test [9] was “inactive” each time.

In the case of `C[N+](C)(C)CCCCCC[N+](C)(C)C`, the outcome in [7], in [8], in test [2], in test [4], in test [5] and in test [6] was inactive. The Potency entry in test [10], in test [1], in test [3] and in test [9] was “inactive” each time.

On to `O=C1NC(=O)C(c2ccccc2)(c2ccccc2)N1`, for which the call in [7], in [8], in test [2], in test [4], in [5] and in [6] was inactive. Besides, the Potency entry in [1], in [3] and in test [9] was “inactive” throughout.

Turning to `COC(=O)[C@@H]1[C@H]2C[C@H]3c4[nH]c5ccccc5c4CCN3C[C@@H]2CC[C@@H]1O`, the result in test [7], in test [8], in test [2], in [4], in [5] and in [6] was inactive. The Potency entry in [10], in [1] and in [9] was “inactive” in each case.

In the case of `CCN1CCC[C@H]1CNC(=O)c1cc(S(N)(=O)=O)ccc1OC`, the molecule was called inactive in test [7], in [8], in [2], in [4], in test [5] and in test [6]. For the same molecule, the Potency result in test [1], in test [3] and in [9] was “inactive” throughout.

On to `CC(=O)CCCCn1c(=O)c2c(ncn2C)n(C)c1=O`, for which the molecule was called inactive in test [7], in test [8], in [2], in [4], in test [5] and in [6]. Also, the Potency result in [10], in test [1], in [3] and in [9] was “inactive” each time.

For `CC(C)(C)c1ccc(C(O)CCCN2CCC(C(O)(c3ccccc3)c3ccccc3)CC2)cc1` (configuration not stated), the outcome in test [8], in [4], in test [5] and in [6] was inactive. In addition, the Potency in test [1] is 18.5 µM (active); in test [3], 7.36 µM (active); in [9], 11.2 µM (active).

In the case of `COc1ccc(Cc2nccc3cc(OC)c(OC)cc23)cc1OC`, the Potency result in test [1] and in test [3] was “inactive” each time. Further, the molecule was called inactive in [2], in [4], in test [5] and in test [6].

Turning to `CCCNC(=O)NS(=O)(=O)c1ccc(Cl)cc1`, the call in test [7], in test [8], in [2], in test [4], in [5] and in test [6] was inactive. For the same molecule, the Potency result in [10], in test [1], in test [3] and in test [9] was “inactive” throughout.

Take `O=C1NCC2(CCN(CCc3ccccc3)CC2)O1`: the result in [7], in test [8], in test [2], in [4], in test [5] and in test [6] was inactive. Also, the Potency entry in [1], in [3] and in [9] was “inactive” in each case.

For the molecule `O=c1cc(-c2ccc(O)cc2)oc2cc(O)cc(O)c12`, the outcome in test [8], in [2], in [4], in test [5] and in test [6] was inactive. In addition, the Potency result in test [10], in test [1] and in [3] was “inactive” each time.

For `CC(C)OC(=O)C(C)(C)Oc1ccc(C(=O)c2ccc(Cl)cc2)cc1`, the molecule was called inactive in test [8], in test [2], in test [4], in [5] and in test [6]. Further, the Potency entry in [1] and in test [9] was “inactive” each time.

With `CC(C)NCC(O)COc1cccc2[nH]ccc12` (configuration not stated), the result in test [7], in test [8], in [2], in test [4], in [5] and in test [6] was inactive. Moreover, the Potency entry in test [1], in test [3] and in test [9] was “inactive” throughout.

For `O=C(NCCN1CCOCC1)c1ccc(Cl)cc1`, the Potency result in test [1] and in test [3] was “inactive” each time. In addition, the call in test [2], in test [4], in test [5] and in test [6] was inactive.

Take `C[N+](C)(C)CC(=O)O`: the Potency entry in test [1] and in test [3] was “inactive” each time. In addition, the result in test [2], in [4], in test [5] and in [6] was inactive.
